Assay results published in PubChem BioAssay (Tox21).
Several values for one entry are separate records, joined by “and”; a condition that tells them apart may be missing. Identical values can stand only once. Inconclusive results are not listed. Where a call stands in place of a potency, no number is given. The source holds several records for some structures; these can differ, active in one and inactive in another. Activity calls are given as the source filed them. Unless noted, calls follow the shape of the dose curve; as a rule, active = well fitted curve in the direction sought with a large enough effect in the repeat runs; inconclusive = weak or mixed curves; inactive = no such curve, though single readings can be large; an effect the other way counts as inactive or inconclusive.

Legend:
[1] = target: Luciferin 4-monooxygenase (Photinus pyralis) (UniProt P08659); test: qHTS assay to identify small molecule inhibitors of firefly luciferase (AID 1224835); also: nearly all actives have a fitted effect of over 25% in size; also: potency is read from the fitted curve at half-maximal effect; conditions: purified P. pyralis luciferase, luminescence inhibition; series mostly up to 115 µM
Chain of Luciferin 4-monooxygenase (Photinus pyralis) (P08659 whole entry, looked up): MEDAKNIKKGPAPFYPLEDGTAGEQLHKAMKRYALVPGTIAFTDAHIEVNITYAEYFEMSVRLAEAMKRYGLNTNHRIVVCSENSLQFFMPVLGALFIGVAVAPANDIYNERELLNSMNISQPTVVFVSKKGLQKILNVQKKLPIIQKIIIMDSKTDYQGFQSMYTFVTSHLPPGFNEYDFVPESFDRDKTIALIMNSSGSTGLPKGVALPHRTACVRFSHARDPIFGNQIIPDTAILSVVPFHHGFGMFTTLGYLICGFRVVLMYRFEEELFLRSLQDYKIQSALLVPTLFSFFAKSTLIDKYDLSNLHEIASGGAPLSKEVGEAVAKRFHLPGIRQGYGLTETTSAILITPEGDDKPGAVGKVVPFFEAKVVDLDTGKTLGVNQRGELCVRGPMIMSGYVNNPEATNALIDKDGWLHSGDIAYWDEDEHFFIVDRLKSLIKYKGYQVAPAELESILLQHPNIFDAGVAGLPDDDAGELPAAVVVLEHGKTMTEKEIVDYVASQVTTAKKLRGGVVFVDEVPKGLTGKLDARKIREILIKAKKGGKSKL
In short: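 Biochemical qHTS: compounds run as interplate titrations against purified firefly enzyme, with D-luciferin and ATP each at its KM concentration. Light output recorded by CCD imaging.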

[2] = qHTS assay to identify small molecule agonists of the constitutive androstane receptor (CAR) signaling pathway - cell viability counter screen (AID 1224836); conditions: HepG2-CYP2B6-hCAR viability, CellTiter-Fluor, 23 h, PK11195 added to every well; series mostly up to 92.4 µM; also: nearly all actives have a fitted effect of over 45% in size
In short: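 23 h treatment, 37 C, 5% CO2. Cell line: HepG2 stably expressing hCAR with a CYP2B6-2.2kb construct. Co-treatment: PK11195, 0.75 uM final. Read-out: CellTiter-Fluor fluorescence intensity.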

[3] = qHTS assay to identify small molecule antagonists of the constitutive androstane receptor (CAR) signaling pathway - cell viability counter screen (AID 1224837); conditions: HepG2-CYP2B6-hCAR viability, CellTiter-Fluor, 23 h, co-treated with 50 nM CITCO; series mostly up to 92.4 µM; also: nearly all actives have a fitted effect of over 45% in size
In short: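 Multiplexed cytotoxicity read-out for the CAR antagonist screen: double-stable HepG2-CYP2B6-hCAR cells co-treated with 50 nM CITCO (final) and compound over 15 concentrations, incubated 23 hr, then assessed by CellTiter-Fluor fluorescence.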

[4] = target: Nuclear receptor subfamily 1 group I member 3 (Homo sapiens) (UniProt Q14994); test: qHTS assay to identify small molecule antagonists of the constitutive androstane receptor (CAR) signaling pathway (AID 1224838); conditions: HepG2-CYP2B6-hCAR luciferase, CITCO-stimulated, 24 h; series mostly up to 92.4 µM; also: nearly all actives have a fitted effect of over 40% in size; also: potency is read from the fitted curve at half-maximal effect
Chain of Nuclear receptor subfamily 1 group I member 3 (Homo sapiens) (Q14994 whole entry, looked up): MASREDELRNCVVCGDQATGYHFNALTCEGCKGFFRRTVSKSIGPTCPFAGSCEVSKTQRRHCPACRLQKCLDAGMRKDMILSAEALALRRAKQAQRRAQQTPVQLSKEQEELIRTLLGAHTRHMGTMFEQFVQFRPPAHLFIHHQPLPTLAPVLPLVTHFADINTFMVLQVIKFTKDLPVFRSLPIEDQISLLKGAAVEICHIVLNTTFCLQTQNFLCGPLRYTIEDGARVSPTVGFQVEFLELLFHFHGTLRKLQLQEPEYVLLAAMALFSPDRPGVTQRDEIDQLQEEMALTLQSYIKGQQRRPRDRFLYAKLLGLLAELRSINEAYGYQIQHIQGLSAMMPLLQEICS
In short: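 Compounds were titrated across 15 concentrations onto HepG2 cells double-stably expressing hCAR and a CYP2B6-2.2kb reporter, together with 50 nM CITCO (final). After 24 h at 37 C, luciferase activity was measured by luminescence.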

[5] = target: Nuclear receptor subfamily 1 group I member 3 (Homo sapiens) (UniProt Q14994); test: qHTS assay to identify small molecule agonists of the constitutive androstane receptor (CAR) signaling pathway (AID 1224839); conditions: HepG2 hCAR CYP2B6-luciferase, agonist mode, 24 h; series mostly up to 92.4 µM; also: nearly all actives have a fitted effect of over 15% in size; also: potency is read from the fitted curve at half-maximal effect
In short: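 Compounds tested at 15 concentrations on HepG2 cells stably harbouring hCAR and CYP2B6-2.2kb reporter constructs, co-treated with PK11195 (0.75 uM final), 24 h at 37 C; luminescent reporter signal quantified.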

[6] = qHTS assay to identify small molecule antagonists of the estrogen related receptor signaling pathway with the pleiotropic PPARgamma coactivator (PGC) from Tox21 10K library - cell viability counter screen (AID 1224840; active = well fitted cell-killing curve with a large enough effect in the repeat runs, not every such curve was filed as active; also: nearly all actives have a fitted effect of over 40% in size); conditions: PGC/ERR reporter cells viability, CellTiter-Fluor, 17.5 h; series mostly up to 92.4 µM
In short: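 Step one, plate 2,000 PGC/ERR cells per well; step two, incubate 6 h at 37 C/5% CO2; step three, pin-transfer compounds; step four, incubate 17.5 h; step five, add CellTiter-Fluor and read fluorescence after 30 min.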

[7] = qHTS assay to identify small molecule antagonists of the estrogen related receptor signaling pathway with the pleiotropic PPARgamma coactivator (PGC) from Tox21 10K library (AID 1224841; call rule not given here; also: actives are mostly falling curves and most rising ones were filed inactive; nearly all actives have a fitted effect of over 50% in size; also: potency is read from the fitted curve at half-maximal effect); conditions: PGC/ERR reporter cell line, ONE-Glo luciferase, 18 h; series mostly up to 92.4 µM
In short: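 Antagonism in this quantitative HTS is taken from loss of luciferase signal in PGC/ERR cells. Cells (2,000/well) are treated with compounds in DMSO after a 6 h settling period and read by One-Glo luminescence after 18 h.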

[8] = qHTS assay to identify small molecule agonists of the estrogen related receptor signaling pathway with the pleiotropic PPARgamma coactivator (PGC) from Tox21 10K library (AID 1224842); conditions: PGC/ERR reporter cell line, luciferase ONE-Glo, 18 h; series mostly up to 92.4 µM; also: nearly all actives have a fitted effect of over 15% in size; also: potency is read from the fitted curve at half-maximal effect
In short: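 PGC/ERR reporter cell line, 2,000 cells per well, incubated 6 h at 37 C before 23 nL compound in DMSO was added. After 18 h at 37 C, One-Glo luminescence read following 30 min at room temperature.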

Row | Compound | Potency [1] | Potency [2] | Potency [3] | Potency [4] | Potency [5] | Potency [6] | Potency [7] | Potency [8]
1 | O=P(Oc1ccccc1)(Oc1ccccc1)Oc1ccccc1 | inactive | inactive | inactive | inactive | 21.6 µM (active) and 19.3 µM (active) | inactive | 13.6 µM (active) | inactive
2 | Oc1cc(Cl)ccc1Oc1ccc(Cl)cc1Cl | inactive |  |  | 55.8 µM (active) and inactive | inactive |  | 33.2 µM (active) | inactive
3 | c1ccc(NNc2ccccc2)cc1 | 25.4 µM (active) and 17.8 µM (active) | inactive | inactive |  |  | inactive | inactive | inactive
4 | CCCCCc1cc(O)cc(O)c1 | 63.6 µM (active) and 39.9 µM (active) | inactive |  | inactive | 54.5 µM (active) |  |  | 
5 | CCC(C)(c1ccc(O)cc1)c1ccc(O)cc1 | inactive | inactive | inactive | inactive | 4.85 µM (active) and 3.06 µM (active) |  | 48.5 µM (active) | inactive
6 | NNC(=S)NN | inactive | inactive | inactive |  |  |  | 62.8 µM (active) and 61.1 µM (active) | inactive
7 | N[C@@H](Cc1ccc(N(CCCl)CCCl)cc1)C(=O)O |  | inactive | inactive |  |  |  |  | 
8 | CCCCCCCCCCCOC(=O)c1ccccc1C(=O)OCCCCCCCCCCC | inactive | inactive | inactive |  |  | inactive |  | 
9 | C#CCOS(=O)OC1CCCCC1Oc1ccc(C(C)(C)C)cc1 (centres undefined) |  |  |  | inactive | inactive and 5.45 µM (active) | inactive | 3.86 µM (active) and 3.06 µM (active) | inactive
10 | S=C1NCCN1 |  | inactive |  |  |  | inactive |  | 
11 | COP(=S)(OC)Oc1ccc([N+](=O)[O-])cc1 |  | inactive | inactive | inactive | inactive |  |  | 
12 | CCCCC(CC)COC(=O)c1ccc(C(=O)OCC(CC)CCCC)c(C(=O)OCC(CC)CCCC)c1 (centres undefined) | inactive | inactive |  | inactive | inactive | inactive |  | 
13 | Cc1cccc(N)c1N | 30.6 µM (active) | inactive |  | inactive | 59.1 µM (active) and 54.5 µM (active) |  | inactive | inactive and 15.4 µM (active)
14 | CCN(CC)N=O | inactive | inactive | inactive |  |  | inactive | inactive | inactive
15 | CC1(C)C(C=C(Cl)Cl)C1C(=O)OC(C#N)c1cccc(Oc2ccccc2)c1 (centres undefined) | inactive | inactive |  | inactive |  | inactive |  | 
16 | CN(C)C(=O)Nc1ccc(Cl)cc1 | inactive | inactive |  | inactive | inactive |  |  | 
17 | NNC(N)=S | inactive | inactive |  | 63.5 µM (active) | inactive | inactive | 31.8 µM (active) and inactive | inactive
